# High-throughput results as filed in PubChem.
# This is a sample that favours compounds with a hit; in the whole collection about 4% have one here.
# RecA intein inh: inhibitors of M. tuberculosis RecA intein splicing | AID 2221 | P9WHJ3 | actives 0.75% (n = 290,000) | cell-free RecA intein splicing, fluorescence | inhibition, % (concentration not given with the values); in the data active = inhibition above about 30%;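 also: 0% = vehicle wells and 100% = reference inhibitor control wells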
# Mtb FBA inh: Mtb fructose-bisphosphate aldolase inhibition. P9WQA3. purified M. tuberculosis FBA, fluorescence read-out. inhibition, % at 1 µM. actives 2.3% (n = 360,000). AID 588726; in the data active = inhibition above about 27%;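 also: 0% = vehicle and 100% = reference inhibitor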
# Target sequence (P9WQA3 whole entry, looked up): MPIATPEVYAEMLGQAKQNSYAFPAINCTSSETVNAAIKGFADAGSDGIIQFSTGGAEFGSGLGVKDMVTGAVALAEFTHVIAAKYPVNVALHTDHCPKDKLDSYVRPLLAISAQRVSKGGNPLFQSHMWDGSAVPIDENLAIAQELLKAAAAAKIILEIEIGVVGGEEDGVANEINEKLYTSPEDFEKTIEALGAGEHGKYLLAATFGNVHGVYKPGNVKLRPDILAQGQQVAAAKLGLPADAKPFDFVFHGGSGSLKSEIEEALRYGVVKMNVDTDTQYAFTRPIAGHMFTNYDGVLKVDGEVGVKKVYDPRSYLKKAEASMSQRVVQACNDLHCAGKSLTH
# GDH-TPI counter: counter-screen for M. tuberculosis FBA inhibitors: GDH-TPI coupled enzymes | GDH-TPI coupled enzyme counterscreen, NADH absorbance | inhibition, % at 4.8 µM | actives 1.2% (n = 360,000) | AID 588335; in the data active = inhibition above about 30%;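 also: 0% = DMSO wells and 100% = wells lacking the enzyme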
# Mtb UGM inh: blocks M. tuberculosis UGM enzyme | P9WIQ1 | purified UGM, fluorescence polarization probe displacement | inhibition, % at 10 µM | actives 0.06% (n = 320,000); in the data active = inhibition above about 10%, passing the limit was not always enough
# Mtb betalactam: beta-lactam sensitization of Mtb H37Rv; M. tuberculosis H37Rv growth with meropenem, percent inhibition; actives 0.27% (n = 330,000); AID 434955; inhibition, % at 25 µM; call rule not given here;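 also: growth measured after seven days incubation then overnight dye step; 0% = bacteria only wells and 100% = bacteria with antibiotic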
# Rv3671c protease: inhibitors of M. tuberculosis serine protease Rv3671c; P9WHR9; actives 0.048% (n = 320,000); inhibition, % at 5.96 µM; AID 2606; in the data active = inhibition above about 38%;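 also: extracellular domain of Rv3671c used as enzyme; 0% = enzyme with DMSO and 100% = no enzyme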
# * = called active by the depositor; . = not tested or not shown; + = active, no number.
SMILES,RecA intein inh,Mtb FBA inh,GDH-TPI counter,Mtb UGM inh,Mtb betalactam,Rv3671c protease
CCOc1cc(-c2cc(-c3ccccc3)nc(N)c2C#N)ccc1O,4.5,3.8,-0.4,1.0,10.8,-15.7
CN(C)C(CNC(=O)c1ccccc1OCc1ccc(Cl)cc1)c1ccco1 (stereo unspecified),3.2,-0.8,-2.1,-1.5,2.4,-6.8
N#Cc1cc2c(=O)n3ccccc3nc2n(-c2ccccc2Cl)c1=O,-419.3,+,-3.5,0.3,-2.1,0.2
N=c1c(S(=O)(=O)c2ccccc2)cc2c(=O)n3ccccc3nc2n1Cc1cccnc1,-28.5,3.0,10.7,1.0,-10.7,-0.2
COCCn1c(=S)[nH]c2cc(C(=O)NCc3ccc(F)cc3)ccc2c1=O,.,3.9,18.6,.,.,.
COc1ccccc1NC(=O)Cn1c(C)nc2c(sc(=S)n2Cc2ccco2)c1=O,1.3,0.6,31.7*,-0.1,2.4,-10.0
Cc1ccc(NC(=O)CN(C)C(=O)CSc2nnc(N)s2)cc1,.,-0.6,8.2,1.9,-5.1,-10.0
Cc1ccc(-n2nc(C)c(NC(=O)CCl)c2C)cc1C,42.5*,1.1,-5.2,1.5,96.7,0.8
CCC(=O)N(c1nnc(SCC(=O)Nc2ccc(N3CCOCC3)cc2)s1)C1CC1,.,5.7,8.2,0.1,-6.3,-4.4
CN(CC(=O)Nc1ccccc1C(=O)NC1CC1)Cc1ccco1,.,-0.6,-1.4,-0.7,1.9,-9.9
CCc1nnc(NC(=O)c2ccc(NS(=O)(=O)c3ccccc3)cc2)s1,-4.4,10.4,34.1*,3.3,-19.0,-8.9
CCCc1cc(=O)oc2c(CN(CC)CC)c(O)c(Cl)cc12,-139.0,.,22.7,-2.6,-3.7,8.4
O=C(NC(=C(Cl)Cl)S(=O)(=O)c1ccc(Cl)cc1)c1ccccc1,30.2*,-2.5,-1.2,-0.2,-0.2,1.9
COCCNC(=O)C1(C)CCCN(C(=O)c2cc(C)oc2C)C1 (stereo unspecified),.,0.7,12.0,.,.,.
O=C(NC1CCCCCC1)C1CCN(C(=O)c2cccc(Cl)c2)CC1,0.4,-1.4,4.2,-2.7,-1.4,-12.1
CCC1Nc2ncnc(N3CCc4ccccc4C3)c2N(Cc2ccc(Br)cc2)C1=O (stereo unspecified),.,5.7,.,.,.,.
O=C(N/N=C/c1ccco1)/C(=C/c1cccc([N+](=O)[O-])c1)NC(=O)c1ccccc1,9.6,-3.6,28.5,1.6,3.6,-5.9
COC(=O)c1ccc2nc(-c3cccc(N)c3)cn2c1,2.9,-2.6,25.6,1.2,-3.8,1.1
CC1CCCN(CCCNC(=O)c2coc3nc4ccccc4nc23)C1 (stereo unspecified),-19.9,155.3*,1.2,-0.6,7.3,-10.3
CCN(C(=S)NCCOC)c1cccc2ccccc12,0.6,3.1,-1.9,-1.5,10.3,3.9
Cc1ccc(/C=C2\C(=N)N3N=C(CC(=O)N4CCOCC4)SC3=NC2=O)o1,3.7,5.3,45.2*,1.4,1.9,-3.4
CN(C)c1ccc(/C=N/NC(=S)NCc2ccccc2)cc1,-7.5,23.7,32.3*,-1.5,-0.5,-1.1
COc1cc(C)c(CN2CCN(C(C)C(=O)NC(C)c3ccccc3)CC2)cc1OC (stereo unspecified),0.2,2.2,-1.9,-2.7,1.2,3.1
N=c1c(C(=O)NCC2CCCO2)cc2c(=O)n3ccccc3nc2n1C1CCCC1 (stereo unspecified),1.9,+,-0.8,1.9,-0.1,4.5
COC(=O)c1ccc(COc2ccc3c(C)c(C)c(=O)oc3c2C)o1,-1.5,.,.,.,.,.
SMILES,RecA intein inh,Mtb FBA inh,GDH-TPI counter,Mtb UGM inh,Mtb betalactam,Rv3671c protease
CCc1cc(=O)oc2c(CNCc3ccc(OC)cc3OC)c(O)c(Cl)cc12,-21.8,+,16.0,-0.6,1.2,5.8
COc1ccc(C(=O)N/N=C/c2sc(=O)n(Cc3cccc(C(=O)O)c3)c2Cl)cc1,-2.1,-4.6,35.8*,-0.5,-0.6,7.3
Cc1ccccc1OCc1nc(C#N)c(N2CCCC2)o1,0.8,-0.6,-0.3,0.2,7.0,0.7
Fc1ccc(-c2ccnc3nc(N4CCOCC4)nn23)cc1,-10.5,51.5*,8.3,-2.1,15.7,-7.6
CC1CN(c2oc(-c3ccccc3Cl)nc2C#N)CC(C)O1 (stereo unspecified),-0.5,5.5,-1.7,4.0,-3.0,4.6
O=C(NCc1ccco1)c1ccc(CS(=O)Cc2ccc(Cl)cc2)o1 (stereo unspecified),-1.5,-1.9,-0.8,-0.1,-3.8,-1.7
N#Cc1c(N)nc(SCc2ccncc2)c(C#N)c1-c1cccs1,-3.8,1.6,17.7,0.3,6.9,-56.7
Cc1cc(C(=O)N/N=C/c2ccc([N+](=O)[O-])cc2)c2ccccc2n1,-0.9,-4.6,51.0*,0.4,-3.0,-1.3
O=C(NCCN1CCOCC1)c1cc2c(=O)n3ccccc3nc2n1Cc1ccccc1,-310.6,+,15.9,2.7,2.2,-3.0
CCOc1ccc(-c2c(C(=O)N/N=C/c3c[nH]c4ccccc34)nnn2-c2nonc2N)cc1,-1.5,-2.5,40.3*,2.0,1.0,28.5
Nc1nc(CCl)nc(Nc2ccc3ccccc3c2)n1,46.2*,-0.7,10.2,.,.,.
COc1ccc(NC(=O)C/C(C)=N/NC(=O)COc2ccc(OC)cc2)cc1,0.2,1.0,-0.7,-0.8,58.9,10.2
CCCS(=O)(=O)c1c(S(=O)(=O)CCC)c2cc(-c3ccncc3)ccn2c1C(=O)OC,-29.2,+,15.5,-1.4,6.2,0.7
Cc1ccc2nc3c(cc(C(=O)NCC4CCCO4)c(=N)n3C3CCCC3)c(=O)n2c1 (stereo unspecified),.,+,6.1,-1.1,-3.6,-1.4
Nc1ccc(Oc2ncccn2)cc1,51.3*,1.2,2.9,-3.3,4.0,-3.7
CCCc1cc(NCCCO)n2c(nc3ccccc32)c1C#N,-64.2,+,7.4,0.2,-9.2,-0.7
COC(=O)c1cc(CNC(=O)c2ccc(N3CCCC3)c([N+](=O)[O-])c2)ccc1OC,0.7,-0.1,7.3,0.9,-10.7,-2.2
CCOC(=O)c1c(=O)n(O)c2ccc(OC)cc2[n+]1[O-],.,-15.1,8.8,14.6*,-2.0,-5.4
O=C(NCc1ccccc1F)C1CCCN1S(=O)(=O)c1ccc(F)cc1 (stereo unspecified),0.8,3.4,13.0,1.6,-8.3,9.8
COc1ccccc1N(Cc1ccccc1)S(=O)(=O)c1cccc(C(=O)Nc2ccc(C)cn2)c1,6.3,-1.2,11.2,1.3,-9.1,-34.3
COc1ccc(OCCCC(=O)Nc2nccs2)cc1,0.1,0.6,14.3,1.3,3.8,3.2
